Measurements: PubChem BioAssay AID485297 (National Center for Advancing Translational Sciences (NCATS), 2010)
Among all 320,000 compounds or so, about 9,100 (2.8%) were called active. Another 3% or so got no clear call; they are omitted. The call rests on the fitted dose curve; in most records, active means well fitted activation curve with a large enough effect; inconclusive means small, poorly fitted or top-dose-only effect; inactive means no such curve, though single readings can be large or run the other way. Only a selection was taken, and actives are over-represented in it overall.

Assay: qHTS Assay for Rab9 Promoter Activators; further: nearly all actives have a fitted effect of over 60% in size; on activation, negative = inhibition: % of control where 0% means no effect
Details: Huh7 Rab9 promoter-luciferase reporter, luminescence, 24 h; series mostly up to 9.22 µM; activation, negative = inhibition: at the top concentration
How it was run: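 Steps: seed 1500 Huh7 Rab9-luc cells per well, rest 2 h at 37 °C; add compound in DMSO; incubate 24 h; add luciferase reagent, 10 min ambient; read luminescence.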
Potency means the concentration at half of the fitted maximal effect.

activation, negative = inhibition, inactive:
Cc1cnc(NC(=O)C2CCCC2)s1 2.21%
CCN(CC)S(=O)(=O)c1ccc(OC)c(NC(=O)CCc2c(C)noc2C)c1 -12.1%
CCCc1cc(C(=O)Nc2ccc(C(=O)OC)cc2)cs1 24.7%
CC(C)C(=O)NCc1cc(-c2ccc(Cl)cc2)no1 2.91%
CCOC(=O)c1c(NC(=O)CN2C(=O)NC3(CCC(C)CC3)C2=O)sc(C)c1CC (configuration not stated) -3.16%
CCC(=O)Nc1ccc(C(=O)Nc2cc(C)on2)cc1 26.5%
COc1ccc(-c2noc(CNC(=O)C(C)Oc3ccccc3)n2)cc1 (configuration not stated) -1.61%
CCc1sc(C(=O)N2CCN(CC(=O)Nc3cccc(F)c3)CC2)cc1C -2.46%
Cc1ccc(NC(=O)C(C)Sc2nnc(C3CC3)n2C2CC2)cc1S(=O)(=O)N1CCOCC1 (configuration not stated) -1.7%
Cc1csc(SCC(=O)N(c2ccccc2)C(C)C)n1 -4.73%
CC(=O)Oc1ccc(-c2cccc(C(=O)N3CCCCC3)c2)cc1 11.6%
Cc1ccc(S(=O)(=O)N(C)CC(=O)NCC(c2ccc(F)cc2)N2CCOCC2)cc1 (configuration not stated) 0.398%
O=C(CN1CCN(c2ccccc2O)CC1)NC(=O)NCc1ccccc1 0.0733%
O=C(COC(=O)c1ccccc1Br)Nc1nnc(-c2ccccc2)o1 1.02%
CCC(=O)c1ccc(OCC(=O)N(CC)CC2COc3ccccc3O2)cc1 (configuration not stated) -2.01%
CN(C)C(CNC(=O)c1ccc(OCc2cn3ccccc3n2)cc1)c1ccco1 (configuration not stated) 25.7%
CCCCN(C(=O)c1ccc2ccccc2c1)c1c(N)n(CCCC)c(=O)[nH]c1=O -2.5%
Cc1noc(C)c1C(=O)NCC1COc2ccccc2O1 (configuration not stated) 14.7%
O=C(Nc1cccc(NC(=O)c2cccc(F)c2)c1)c1ccccc1 -7.19%
O=C(NCCc1c[nH]c2ccccc12)c1cccc(Br)c1 -1.43% [at 1.84 µM]
Cc1csc(NC(=O)CSc2nc(=O)n(CCCN(C)C)c3c2CCC3)n1 0.475%
Cc1nc2ccccc2c(-c2ccccc2)c1C(=O)c1ccccc1 -2.28%
O=C(CN1CCCSc2ccccc21)N1CCN(S(=O)(=O)c2ccccc2)CC1 -0.455%
O=C(Nc1cc(S(=O)(=O)N2CCOCC2)ccc1OCC(F)(F)F)c1ccc(N2CCCC2=O)cc1 0.24%
Cc1cc(NC(=O)CSc2nc(C(C)C)nc3sc4c(c23)CCC(C)C4)no1 (configuration not stated) -1.16%
O=C(Nc1ccc(Br)cn1)c1ccc([N+](=O)[O-])o1 1.22%
COc1cc(/C=N/N2CCN(c3ccccc3)CC2)ccc1OC(C)=O -1.62%
Cc1ccc(C(=O)NNC2=Nc3cc([N+](=O)[O-])ccc3OC2)cc1 1.55%
Cc1ccc(C(=O)NCC(c2cccs2)N(C)C)cc1S(=O)(=O)N1CCOCC1 (configuration not stated) -1.2%
O=C(/C(=C/c1cccc(Cl)c1)c1nc2ccccc2[nH]1)c1ccccc1 16.2%
Cc1cccc(NS(=O)(=O)c2ccc(C)c(C(=O)NCC(c3ccccc3)N(C)C)c2)c1 (configuration not stated) -1.19%
COc1ccc(-c2csc3nc(-c4ccccc4F)oc(=O)c23)cc1OC -2.95%
Clc1ccc(-c2nnc(SCc3nc4ccccc4s3)o2)cc1 29.6%
CN(C(=O)COC(=O)CCCc1c[nH]c2ccccc12)c1c(N)n(Cc2ccccc2)c(=O)[nH]c1=O -3.62%
CCN(CC)S(=O)(=O)c1cc(C(=O)Nc2cc(S(=O)(=O)N3CCOCC3)ccc2N2CCCC2)ccc1F -1.3%
C=CC1(C)CC(=O)C2(O)C(C)(O1)C(OC(C)=O)C(O)C1C(C)(C)CCC(O)C12C (configuration not stated) 3.8% [at 46.1 µM]
CN(Cc1ccccc1)C(=O)c1ccc(COc2ccccc2)cc1 -1.02%
CN(CC(=O)Nc1ccc(Cl)cc1)CC(=O)Nc1cccc2ccccc12 -4.32%
O=C(CCNS(=O)(=O)c1ccccc1)NCCCc1ccccc1 2.02%
Cc1ccc(S(=O)(=O)N2CCN(C(=O)COC(=O)c3c(C)noc3C)CC2)c(C)c1 -0.946%
CC(=O)Oc1ccc(-c2nc3c(C)cccc3c(=O)o2)cc1 14.5%
O=C(NCCN1CCOCC1)c1cccc(S(=O)(=O)Nc2ccc(F)cc2)c1 -3.93%

Potency, active:
O=C(CSc1nnc(-c2ccc([N+](=O)[O-])cc2)o1)Nc1ccccn1 0.398 µM
O=C(Nc1ccc([N+](=O)[O-])cc1)OCCc1ccccn1 3.55 µM
CC(=O)NCCc1nc2cc(NC(=O)c3ccccc3)ccc2n1C 3.55 µM
Cc1ccc(F)c(NC(=O)CCc2ccccc2)c1 2.82 µM
O=C(Nc1ccc(Br)cn1)c1ccc([N+](=O)[O-])cc1Cl 2.51 µM
Cn1c(NC(=O)c2ccccc2)nc2ccccc21 2.82 µM
COC(=O)c1ccc(NCC(=O)c2ccccc2)cc1 1.78 µM
O=C(NNC(=S)Nc1ccc(Br)cc1Cl)c1ccco1 2.82 µM
OC(c1nnc(-c2ccccc2)o1)c1cccs1 (configuration not stated) 4.47 µM
CCOc1ccc(N/C=C/C(=O)c2ccccc2)cc1 0.316 µM
